Our source for the cell count values is the supplement of paper PMC4709259.

Structures are written as SMILES. ± gives the standard deviation.

For the test, the system named is Jurkat. As to the kind of experiment: cell count relative to DMSO control (fraction of control); higher = more cells (less growth inhibition). The following applies: 48 h.
The compound `CC1=C(/C=C/C(C)=C/C=C/C(C)=C/C(=O)O)C(C)(C)CCC1` [Tretinoin] (concentration: 25 µM) came in with a cell count of 1.02 ± 0.11. Consider `CC1(C)C[C@@H]1C(=O)N/C(=C\CCCCSC[C@H](N)C(=O)O)C(=O)O` [Cilastatin·Na] (concentration: 25 µM), for which the cell count worked out at 1.03 ± 0.092. The compound `Cc1ccccc1N1C(=O)c2cc(S(N)(=O)=O)c(Cl)cc2NC1C` (stereo not drawn) [Metolazone] (concentration: 25 µM) came in with a cell count of 0.918 ± 0.095.

As to `C[C@]12C=CC(=O)N[C@@H]1CC[C@@H]1[C@@H]2CC[C@]2(C)[C@@H](C(=O)Nc3cc(C(F)(F)F)ccc3C(F)(F)F)CC[C@@H]12` [Dutasteride] (concentration: 25 µM), the cell count worked out at 0.636 ± 0.17. For the compound `CC[C@H]1OC(=O)[C@H](C)C(=O)[C@H](C)[C@@H](O[C@@H]2O[C@H](C)C[C@H](N(C)C)[C@H]2O)[C@](C)(OC)C[C@@H](C)C(=O)[C@H](C)[C@H]2N(CCCCn3cnc(-c4cccnc4)c3)C(=O)O[C@]12C` [Telithromycin] (concentration: 25 µM), the cell count came to 0.949 ± 0.057.

Turning to `CC(C)[N+]1(C)[C@@H]2CC[C@H]1CC(OC(=O)C(CO)c1ccccc1)C2` (stereo partly drawn) [Ipratropium·Br] (concentration: 25 µM), the cell count was 0.704 ± 0.18.

Turning to `C[C@@H]1O[C@@H]1P(=O)(O)O` [Fosfomycin Calcium] (concentration: 25 µM), the cell count was 0.474 ± 0.19. Compound `CCS(=O)(=O)CCn1c([N+](=O)[O-])cnc1C` [Tinidazole] (concentration: 25 µM) displayed a cell count of 0.528 ± 0.018. Turning to `CN1CCN2c3ncccc3Cc3ccccc3C2C1` (stereo not drawn) [Mirtazapine] (concentration: 25 µM), the cell count stood at 0.951 ± 0.02. Regarding `CO/N=C(\C(=O)N[C@@H]1C(=O)N2C(C(=O)O)=C(COC(C)=O)CS[C@H]12)c1csc(N)n1` [Cefotaxime Acid] (concentration: 25 µM), the cell count is 0.957 ± 0.025. Compound `CN1C(=O)OC(C)(C)C1=O` [Trimethadione] (concentration: 25 µM) showed a cell count of 1.02 ± 0.025.

With `CCOC(=O)[C@H](CCc1ccccc1)N[C@@H](C)C(=O)N1[C@H](C(=O)O)C[C@@H]2CCC[C@@H]21` [Ramipril] (concentration: 25 µM), the cell count turned out to be 0.965 ± 0.031.

As for `NC(=O)N[C@@H](CCC(=O)O)C(=O)O` [Carglumic Acid] (concentration: 25 µM), the cell count was 0.806 ± 0.1.
